# Only some compounds are listed: those with a hit (about 21% of all), similar ones and a draw of the others.
# IL-1B inflam inh = qHTS for Inhibitors of Inflammasome Signaling: IL-1-beta AlphaLISA Primary Screen; THP-1 LPS/ATP IL-1B secretion, AlphaLISA, 16 h; active compounds read low; AID 743279, 2014; activity change, % at 57.5 µM; 4.7% of 360,000 active; in the data active = activity change below about -50%; inconclusive = mostly about -30% to -49%; note: % is set by controls: 0 for no effect and ±100 for the full control effect
#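 Secreted IL-1B measured by AlphaLISA bead assay after 16 h compound exposure of THP-1 cells; compounds (final up to 57.5 uM) added 1 h before LPS (250 ng/mL) and ATP (1.25 mM) stimulation; lower signal means less secretion.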
# DT40 TDP1 no CPT = qHTS for Inhibitors of human tyrosyl-DNA phosphodiesterase 1 (TDP1): qHTS in cells in absence of CPT. DT40 Tdp1-/- hTDP1 cells, no CPT, ATP luminescence, 48 h. Potency, µM (titrated, usually from 46.2 µM), for the others: at the top dose activity change, negative = growth inhibition, usual class: inhibitors. 15% of 420,000 active; note: potency is the fitted concentration of half-maximal effect; % is set by controls: 0 for no effect and ±100 for the full control effect; nearly all actives have a fitted effect of over 55% in size
#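 DT40 Tdp1-/-;hTDP1 cells, no CPT (DMSO vehicle only), 400 cells/well; compounds pin-transferred; ≥48 hr, 37 °C; CellTiter-Glo 30 min RT dark, luminescence read.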
# D3 antag = qHTS of D3 Dopamine Receptor Antagonist: qHTS; D3R cells, DiscoveRx beta-arrestin luminescence, antagonist mode; active compounds read low; max response, negative = inhibition, %; 2.5% of 360,000 active; AID 652054, 2013; in the data active = max response below about -50%; inconclusive = no clear call, values can overlap the other calls; note: % is set by controls: 0 for no effect and ±100 for the full control effect
#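 Cells expressing the human receptor were seeded at 1500 cells/well, incubated overnight at 37 degrees C in 5% CO2, then exposed to library compounds with dopamine controls for 90 minutes at 37 degrees C before luminescent detection.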
# TDP1 cell CPT = qHTS for Inhibitors of human tyrosyl-DNA phosphodiesterase 1 (TDP1): qHTS in cells in presence of CPT. chicken DT40 Tdp1-/-;hTDP1 cells + 20 nM CPT, ATP luminescence, 48 h. Potency, µM (series often up to 46.2 µM), for inactives: at the highest dose activity change, negative = growth inhibition, usual class: inhibitors. 12% of 420,000 active; note: potency is the fitted concentration of half-maximal effect; % is set by controls: 0 for no effect and ±100 for the full control effect; nearly all actives have a fitted effect of over 55% in size
#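 Cell growth measured by CellTiter-Glo luminescence after a minimum 48 h, 37 C compound exposure with 20 nM CPT in Tdp1-knockout DT40 cells stably expressing hTDP1, seeded 400/well; qHTS titration format.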
# D3 ag = qHTS of D3 Dopamine Receptor Agonist: qHTS; max activation, %; D3R DiscoveRx beta-arrestin cells, luminescence, 90 min; 0.58% of 410,000 active; D(3) dopamine receptor (Homo sapiens), P35462; in the data active = max activation above about 30%; note: 0% is about no effect
#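 Cells at 1500/well, incubated overnight, then treated with pinned compounds (dopamine as control) for 90 min at 37 degrees C. DiscoveRx reagent added for 30 - 60 minutes at room temperature; luminescence read.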
# ClpP mod = qHTS Assay for Activators of ClpP | 1.9% of 340,000 active | AID 651965, 2013 | Potency, µM (highest dose often 57.5 µM), inactives show at the highest dose activity change, negative = active | ATP-dependent Clp protease proteolytic subunit (Bacillus subtilis (strain 168)), P80244 | purified B. subtilis ClpP, FRET peptide cleavage, 20 min; active = well fitted falling curve with a large enough effect; inconclusive = small, poorly fitted or top-dose-only effect; inactive = no such curve, though single readings can be large or run the other way; note: potency is the fitted concentration of half-maximal effect; the source files actives as falling curves though it sought activators and does not explain the sign; nearly all actives have a fitted effect of over 65% in size
# Target sequence (P80244 whole entry, looked up): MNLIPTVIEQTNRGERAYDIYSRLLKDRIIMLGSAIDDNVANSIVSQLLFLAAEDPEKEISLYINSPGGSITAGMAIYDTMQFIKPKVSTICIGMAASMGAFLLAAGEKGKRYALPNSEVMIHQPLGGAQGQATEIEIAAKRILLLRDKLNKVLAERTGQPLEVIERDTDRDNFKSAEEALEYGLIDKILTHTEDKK
#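 Buffer: 100 mM Tris/HCl pH8, 100 mM KCl, 0.05% low protease BSA, 2.5% glycerol, 0.01% Tween-20. ClpP 10 microg/mL final; 20 min RT; delta FRET normalized to ADEP and DMSO controls.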
# Numbers without * were called inactive; ? = inconclusive; nt = no result given. Unless noted, calls come from the whole dose curve; as a rule, active = well fitted inhibition curve with a large enough effect; inconclusive = small, poorly fitted or top-dose-only effect; inactive = flat fitted curve, though single readings scatter.
SMILES,IL-1B inflam inh,DT40 TDP1 no CPT,D3 antag,TDP1 cell CPT,D3 ag,ClpP mod
CC1CCCN(CCC(=O)c2ccccc2)C1 (stereo unspecified),6,10µM*,-8,4.6µM*,1,nt
CCOC(=O)C(C)n1cnc2c(cnn2-c2ccc(Cl)cc2)c1=O (stereo unspecified),17,16µM*,-18,?,5,-14%
Nn1cc(-c2ccccc2)nc1SCC(=O)N1CCN(S(=O)(=O)c2ccc3ccccc3c2)CC1,-51*,?,-2,?,-3,-13%
CC1(C(=O)NCCC(F)(F)F)Cc2c(-c3ccccc3)ccnc2O1 (stereo unspecified),0,5.8µM*,-18,6.5µM*,-23,-1%
O=C(N/N=C/c1ccc[nH]1)c1cc(-c2cccs2)nc2ccccc12,15,21µM*,-2,?,-5,1%
O=C(COC(=O)c1cccs1)Nc1ccccc1,-1,-9%,?,-6%,5,0%
Cn1c(=N)c(S(=O)(=O)c2ccccc2)cc2c(=O)n3ccccc3nc21,-1,-7%,22,-2%,6,7.9µM*
COc1ccc(-c2nc3n(c(=O)c2C#N)CCS3)cc1,-12,3%,-14,2%,-6,nt
COc1ccc(CNC(=O)CN2C(=O)CCCc3ccccc32)cc1,nt,2%,nt,-20%,2,-1%
CC(C)c1ccc(O)c(NC(=S)NC(=O)c2cccnc2)c1,12,18µM*,?,4.6µM*,-7,nt
COc1cc(OC)cc(C(=O)N2CC(=O)Nc3ccccc32)c1,37,1.3µM*,-13,1.5µM*,3,2%
CCOCCCNC(=O)CCCn1nc(C)n2c(cc3sccc32)c1=O,-22,-10%,-3,-20%,1,-8%
COCCNC(=O)c1cccc(OC2CCN(Cc3ccc(F)cc3OC)CC2)c1,25,6%,-5,-15%,-14,1%
CCN(CC)CCn1c(SCC(=O)NCc2ccco2)nc2c(sc3ccccc32)c1=O,-19,?,1,?,-2,-24%
COc1cc(C[C@H](C)[C@H](C)Cc2ccc3c(c2)OCO3)ccc1O,-12,?,0,?,27,0%
COc1cccc(-c2nc(-c3ccccn3)no2)c1,17,?,2,?,-3,-5%
COc1cccc(CC2(CO)CCN(Cc3ccc(NC(C)=O)cc3)CC2)c1,15,-16%,11,1%,10,0%
Cc1cc(N2CCCC2)nc(-c2ccccc2O)n1,24,-8%,31,-23%,1,70%
Cc1ccc2oc(C(=O)Nc3c(C(=O)Nc4ccccc4)oc4ccccc34)cc(=O)c2c1,nt,-8%,nt,-20%,1,0%
CN(C)c1ccc(NC(=O)c2ccc([N+](=O)[O-])cc2Cl)cc1,-4,-22%,10,9%,-4,nt
CCN(C(=O)/C=C/c1ccccc1)C1CCCCC1,?,?,-3,-1%,0,0%
O=C(C[C@@H]1C/C=C\C[C@H](Cc2ccc(F)cc2)C(=O)OC[C@H]2CCCN2C1=O)N[C@H](CO)Cc1ccccc1,-19,15µM*,0,13µM*,1,2%
Clc1nc(CN2CCCCC2)nc2sc3c(c12)CCCC3,?,10µM*,-9,?,2,-29%
Cc1ccc(C)c(N2CCN(CCCNC(=O)Cn3c(=O)c4cccn4c4cccnc43)CC2)c1,?,?,-98*,21µM*,-22,-18%
COc1cccc(C(=O)Nc2ccc(-n3nncc3-c3ccccc3)cc2)c1,nt,?,nt,?,4,-4%

# Source: PubChem
